A short description of experiment [1]: HepG2 liver cancer cell viability effects, profiling panel, resazurin fluorescence, 24 h, PK04 Diversity Set (AID 1172). The conditions noted are these: higher = more signal.
Experiment [2] is described as follows: basal S. cerevisiae growth modulation, no modifier, primary screen, OD600, strain BY4716, 24 h, basal condition (AID 1173). The conditions noted are these: OD600, 24 h, higher = more signal, called active from +8 up or from −8 down.
A short description of experiment [3]: MM1S myeloma cell viability, profiling panel, resazurin fluorescence, basal, 24 h, PK04 Diversity Set (AID 1174).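 Also: MM1S multiple myeloma cell line.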 The conditions noted are these: higher = more signal, called active from +8 up or from −8 down.
Experiment [4] deals with Dihydroorotate dehydrogenase (quinone), mitochondrial (Plasmodium falciparum (isolate 3D7)) (UniProt Q08210). The experiment is described as follows: PfDHODH enzyme inhibitors, primary screen, biochemical, C-terminal His tag, absorbance 600 nm (AID 1175).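 Also: recombinant parasite enzyme with a five histidine tag at its C terminus.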 The conditions noted are these: DCIP absorbance 600 nm, higher = more signal, called active from +8 up or from −8 down.
Chain of Dihydroorotate dehydrogenase (quinone), mitochondrial (Plasmodium falciparum (isolate 3D7)) (Q08210 whole entry, looked up): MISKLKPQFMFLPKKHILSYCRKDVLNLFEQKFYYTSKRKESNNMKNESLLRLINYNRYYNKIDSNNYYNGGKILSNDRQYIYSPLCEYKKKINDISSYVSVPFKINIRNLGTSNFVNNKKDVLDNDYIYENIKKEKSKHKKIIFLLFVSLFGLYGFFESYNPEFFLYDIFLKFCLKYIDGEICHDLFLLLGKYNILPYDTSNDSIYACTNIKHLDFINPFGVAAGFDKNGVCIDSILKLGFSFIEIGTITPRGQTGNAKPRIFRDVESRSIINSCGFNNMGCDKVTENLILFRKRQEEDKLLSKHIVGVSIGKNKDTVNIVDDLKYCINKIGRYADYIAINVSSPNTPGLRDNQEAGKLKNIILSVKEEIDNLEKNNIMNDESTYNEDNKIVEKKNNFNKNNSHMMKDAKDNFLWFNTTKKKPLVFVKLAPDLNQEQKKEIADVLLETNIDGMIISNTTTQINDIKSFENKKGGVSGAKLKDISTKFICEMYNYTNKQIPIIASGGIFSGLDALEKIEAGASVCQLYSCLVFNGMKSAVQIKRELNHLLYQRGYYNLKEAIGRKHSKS

A short description of experiment [5]: P. aeruginosa biofilm formation inhibitors, primary screen, strain PAO1, LB-PBS medium, absorbance 600 nm (AID 1176). The conditions noted are these: P. aeruginosa PAO1 growth/biofilm, A600, 12 h; higher = more signal.
Experiment [6] is described as follows: S. cerevisiae RM11-1a growth modifiers, primary screen, strain RM11-1a, OD600, basal, 24 h (AID 1177).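 Also: cultures grown under basal conditions with no added stressor.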 The following applies: OD600, 24 h, higher = more signal, called active from +8 up or from −8 down.
A short description of experiment [7]: E. coli acrAB mutant growth effects, primary screen, E. coli filamentation inducers, strain DRC39, OD650, 24 h (AID 1178).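 Also: growth measured as culture turbidity by optical density at 650 nm.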 The conditions noted are these: higher = more signal, called active from +8 up or from −8 down.
Experiment [8] in a line: E. coli acrAB mutant growth effects, primary screen, E. coli filamentation inducers, strain DRC39, OD650, 48 h (AID 1179).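 Also: screen aims at cell division blockers that make cells filament.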 The following applies: E. coli DRC39 delta-acrAB growth, higher = more signal, called active from +8 up or from −8 down.
Experiment [9] in a line: RPMI8226 myeloma cell viability, profiling panel, resazurin fluorescence, basal, 24 h, PK04 Diversity Set (AID 1180).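 Also: RPMI8826 multiple myeloma cell line at 5000 cells per well.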 The following applies: higher = more signal.
In experiment [10] the target is E3 ubiquitin-protein ligase XIAP (Homo sapiens) (UniProt P98170). Kind of experiment: XIAP binders, primary screen, biophysical, small-molecule microarray, fluorescence 635 nm (AID 1181).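 Also: score merges 667 nm emission and signal to noise over triplicate slides.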 The following applies: small-molecule microarray binding, higher = more signal.
Chain of E3 ubiquitin-protein ligase XIAP (Homo sapiens) (P98170 whole entry, looked up): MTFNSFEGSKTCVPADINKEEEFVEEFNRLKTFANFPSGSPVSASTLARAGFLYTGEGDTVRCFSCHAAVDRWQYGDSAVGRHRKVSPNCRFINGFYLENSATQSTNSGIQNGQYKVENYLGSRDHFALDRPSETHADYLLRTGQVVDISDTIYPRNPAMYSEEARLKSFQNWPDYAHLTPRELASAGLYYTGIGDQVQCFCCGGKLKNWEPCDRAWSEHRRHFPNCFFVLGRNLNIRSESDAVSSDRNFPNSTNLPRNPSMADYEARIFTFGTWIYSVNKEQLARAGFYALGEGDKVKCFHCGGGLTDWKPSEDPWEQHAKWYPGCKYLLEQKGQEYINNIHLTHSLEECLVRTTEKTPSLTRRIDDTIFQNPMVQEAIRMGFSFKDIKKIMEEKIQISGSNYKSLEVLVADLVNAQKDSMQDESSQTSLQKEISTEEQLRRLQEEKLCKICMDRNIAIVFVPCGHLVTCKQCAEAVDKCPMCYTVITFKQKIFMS
Experiment [11] relates to XIP peptide (Xip251-270) binding. Kind of experiment: small-molecule binders of XIP peptide, primary screen, biochemical, small-molecule microarray, fluorescence 635/667 nm, 0.1 µg/mL protein (AID 1182). The conditions noted are these: fluorescent protein binding, 635 nm, higher = more signal, called active from +8 up or from −8 down.
Experiment [12] relates to XIP peptide (Xip251-270). The experiment is described as follows: small-molecule binders of XIP peptide, primary screen, biochemical, small-molecule microarray, fluorescence 635/667 nm, 0.5 µg/mL protein (AID 1183). The conditions noted are these: small-molecule microarray binding, fluorescence 635 nm; higher = more signal.
A short description of experiment [13]: Plasmodium falciparum growth inhibition, primary screen, strain 3D7, DAPI fluorescence, 100 nL (AID 1184).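 Also: parasites grown inside human red blood cells in medium with human serum.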 The conditions noted are these: P. falciparum 3D7 growth, 3 d, higher = more signal.
For experiment [14], the target named is Homeobox protein Hox-A13 (Mus musculus) (UniProt Q62424). The experiment is described as follows: inhibitors of HoxA13-DNA binding, primary screen, biochemical, fluorescence polarization, labeled oligonucleotide (AID 1185). The following applies: 15 min, higher = more signal, called active from +8 up or from −8 down.
Chain of Homeobox protein Hox-A13 (Mus musculus) (Q62424 whole entry, looked up): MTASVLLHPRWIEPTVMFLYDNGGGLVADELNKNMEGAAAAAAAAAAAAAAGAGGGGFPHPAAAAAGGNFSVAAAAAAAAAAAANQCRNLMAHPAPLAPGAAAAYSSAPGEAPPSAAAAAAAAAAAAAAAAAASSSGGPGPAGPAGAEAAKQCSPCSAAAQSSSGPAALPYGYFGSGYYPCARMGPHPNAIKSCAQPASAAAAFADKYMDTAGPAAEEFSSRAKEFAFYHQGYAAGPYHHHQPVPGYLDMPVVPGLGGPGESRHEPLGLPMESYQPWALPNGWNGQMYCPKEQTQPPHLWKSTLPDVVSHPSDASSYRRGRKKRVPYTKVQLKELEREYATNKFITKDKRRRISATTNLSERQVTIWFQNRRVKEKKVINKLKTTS
A short description of experiment [15]: inhibitors of hydroxyurea-induced Chk1 phosphorylation, primary screen, imaging, HeLa, phospho-Chk1 antibody, percent positive cells (AID 1186). The conditions noted are these: hydroxyurea-induced phospho-Chk1 immunofluorescence imaging, higher = more signal.
Experiment [16] in a line: inhibitors of hydroxyurea-induced Chk1 phosphorylation, primary screen, imaging, HeLa, phospho-Chk1 nuclear intensity (AID 1187). The conditions noted are these: hydroxyurea-induced phospho-Chk1 immunofluorescence imaging, higher = more signal.

The structures appear in SMILES notation. The source made the active and inactive calls. Unless noted, no rule for the calls is given here.

Regarding `C=C(CCCC)/C(=C/C[C@H](OC(=O)c1ccncc1)c1ccccc1OCCO)c1cc(C(=O)OC)ccc1OC`, the z-score was -0.345 in experiment [1]; 0.431 (inactive) in [2]; 0.531 (inactive) in experiment [3]; 0.297 (inactive) in experiment [5]; -0.3 (inactive) in experiment [6]; 0.128 (inactive) in [7]. The z-score was 0.0401 (inactive) in experiment [8]; 1.09 in [9]; -3.07 in experiment [13]; -4.22 (inactive) in experiment [14]; -1.15 (inactive) in experiment [15]; -0.733 (inactive) in experiment [16]. For the same compound, the composite z-score is -1.36 (inactive) in experiment [4], -0.184 in experiment [10], 0.578 (inactive) in experiment [11] and 0.0792 in [12].
As for `C[N+](C)(C)CCCC[C@@H]1NC(=O)[C@H]2C[C@@H](C(=O)NCCCCCNC(=O)CS)[C@@H](c3cccc(OCCO)c3)N2C1=O`, the z-score in experiment [1] was -0.226; in experiment [2], -0.307 (inactive); in experiment [3], 0.703 (inactive); in experiment [5] it was 0.298 (inactive); in experiment [6], -1.13 (inactive); in experiment [7] it was -0.133 (inactive). Moreover, the z-score was -0.779 (inactive) in [8]; 0.401 in experiment [9]; -0.222 in experiment [13]; -2.8 (inactive) in experiment [14]; 0.0911 (inactive) in experiment [15]; 0.164 (inactive) in experiment [16]. Further, the composite z-score in experiment [4] is -0.867 (inactive); in [10], -0.102; in [11] it was 0.649 (inactive); in experiment [12] it was -0.203.
On to `CC(C)(C)N1CC=CC23O[C@@H]4/C=C\CCCOC(=O)C4[C@H]2C(=O)N(CCCCCO)[C@@H]3C1=O` (stereo not given in full), for which the z-score was -0.144 in experiment [1]; 0.309 (inactive) in experiment [2]; 0.0676 (inactive) in experiment [3]; 0.481 (inactive) in [5]; -0.746 (inactive) in experiment [6]; 0.0531 (inactive) in [7]. In addition, the z-score in experiment [8] was -0.0503 (inactive); in [9], -0.119; in [13] it was 1.91; in [14] it was -4.34 (inactive); in experiment [15], 0.395 (inactive); in experiment [16] it was 0.144 (inactive). For the same compound, the composite z-score in experiment [4] is -0.22 (inactive); in experiment [10], -0.11; in [11], 0.176 (inactive); in experiment [12] it was -1.03.
`C=CCOC(=O)[C@@H]1[C@H]2C(=O)O[C@H](c3ccccc3)[C@H](c3ccccc3)N2[C@H](c2ccc(OCCOC(=O)[C@H]3C[C@H]4C(=O)NCC(=O)N4[C@H]3c3cccc(OCCO)c3)cc2)[C@@]12C(=O)Nc1ccc(I)cc12`: the z-score in experiment [1] is -0.155; in experiment [2], 1.87 (inactive); in experiment [3], -0.0681 (inactive); in [5], 3.08 (inactive); in experiment [6] it was 1.08 (inactive); in experiment [7], 0.0109 (inactive). The z-score in experiment [8] is 0.312 (inactive); in experiment [9] it was -1.09; in [13] it was -1.9; in experiment [14], 0.337 (inactive); in experiment [15] it was -0.856 (inactive); in experiment [16], -1.2 (inactive). In addition, the composite z-score is 0.131 (inactive) in experiment [4], -0.117 in [10], 0.604 (inactive) in experiment [11] and 0.794 in experiment [12].
In the case of `COCCCNC(=O)[C@@H]1c2ccccc2C(=O)N(Cc2ccc(OC(F)(F)F)cc2)[C@H]1c1ccc(CO)cc1`, the z-score is 0.201 in experiment [1]; 0 (inactive) in experiment [2]; -0.148 (inactive) in experiment [3]; 0.801 (inactive) in [5]; -1.06 (inactive) in experiment [6]; 0.454 (inactive) in experiment [7]. Besides, the z-score was -0.34 (inactive) in [8]; 0.116 in experiment [9]; 0.0414 in [13]; -3.51 (inactive) in [14]; -0.163 (inactive) in [15]; -0.368 (inactive) in experiment [16]. Besides, the composite z-score in experiment [4] was 0.228 (inactive); in experiment [10], -0.219; in [11], 0.16 (inactive); in experiment [12], 0.314.
Turning to `CCCCN1CC=CC23O[C@@H]4/C=C\CCCOC(=O)C4[C@H]2C(=O)N(C(CO)C(C)C)[C@@H]3C1=O` (stereo not given in full), the z-score was -0.101 in [1]; 0.259 (inactive) in experiment [2]; -0.289 (inactive) in experiment [3]; -0.0432 (inactive) in experiment [5]; -0.427 (inactive) in experiment [6]; 0.116 (inactive) in experiment [7]. Also, the z-score in [8] was -0.091 (inactive); in experiment [9], -0.235; in [13], 1.18; in experiment [14], -5.81 (inactive); in [15], 0.458 (inactive); in experiment [16], 0.188 (inactive). The composite z-score in [4] was -1.4 (inactive); in experiment [10], -0.0393; in experiment [11] it was 1.4 (inactive); in experiment [12], -0.492.
Regarding `COC(=O)[C@@]1(Cc2ccc(F)cc2)[C@H]2c3cc(C(=O)N4CCCC4)n(Cc4ccccn4)c3C[C@H]2CN1C(=O)c1ccccc1`, the z-score was -1.52 in [1]; 1.32 (inactive) in experiment [2]; -2.15 (inactive) in [3]; 1.03 (inactive) in experiment [5]; 0.938 (inactive) in [6]; -0.81 (inactive) in experiment [7]. The z-score in experiment [8] is -0.962 (inactive); in experiment [9] it was -2.45; in [13] it was -1.68; in experiment [14], -4.98 (inactive); in experiment [15], 0.0348 (inactive); in [16], -0.0643 (inactive). The composite z-score in experiment [4] was 0.29 (inactive); in experiment [10], 0.0945; in experiment [11] it was 0.224 (inactive); in experiment [12] it was 0.769.
On to `O=C1[C@H]2C=C(I)[C@H](C[C@@H]2c2ccccc2)[C@@]12CO2`, for which the z-score in experiment [1] is -0.488; in experiment [2], -11.5 (active); in experiment [3], -0.886 (inactive); in experiment [5], 0.236 (inactive); in [6] it was -2.23 (inactive); in experiment [7], -0.791 (inactive). Also, the z-score in experiment [8] was -1.24 (inactive); in experiment [9], -0.603; in experiment [13], 1.46; in experiment [14], -1.96 (inactive); in [15], -0.428 (inactive); in experiment [16], -0.0968 (inactive). In addition, the composite z-score in [4] was -0.376 (inactive); in experiment [10], -0.223; in [11], -0.432 (inactive); in experiment [12], -0.321.
Consider `COCCCNC(=O)[C@@]1(Sc2ccc(C)cc2)CC(=O)N(Cc2ccccc2C(F)(F)F)[C@@H]1c1ccc(CO)cc1I`, for which the z-score in experiment [1] was -1.07; in experiment [2], -2.19 (inactive); in [3], -2.56 (inactive); in experiment [5], 0.0993 (inactive); in [6] it was -1.2 (inactive); in [7], -0.473 (inactive). The z-score in [8] was 0.0799 (inactive); in experiment [9], -2.75; in experiment [13] it was -0.284; in experiment [14], -2.03 (inactive); in experiment [15], 0.26 (inactive); in [16] it was 0.204 (inactive). The composite z-score in experiment [4] is 0.0681 (inactive); in experiment [10] it was 0.419; in experiment [11], 0.814 (inactive); in experiment [12], -0.251.
Turning to `CCCc1cc2c(n1CCc1ccc(Cl)cc1)C(C)C1CN(C(=O)c3ccccc3)C(C)(C(=O)OC)C21` (stereo not given), the z-score in [1] is -1.19; in experiment [2] it was 0.736 (inactive); in [3], -2.85 (inactive); in experiment [5], 0.659 (inactive); in experiment [6], 1.09 (inactive); in experiment [7], -1.34 (inactive). In addition, the z-score was -1.33 (inactive) in experiment [8]; -1.98 in experiment [9]; -1.18 in [13]; -5.05 (inactive) in experiment [14]; 0.853 (inactive) in experiment [15]; 0.692 (inactive) in [16]. For the same compound, the composite z-score in experiment [4] is -0.823 (inactive); in experiment [10], 0.527; in experiment [11], -0.573 (inactive); in [12], 0.201.

For the origin of these results see PubChem BioAssay.
